What is called inhibition is the change of the read-out against control, counted positive when it falls.

Each structure is given as a SMILES string. The list shows a part of the results. The source made the active and inactive calls.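 How the source made its calls, unless noted: active means mean inhibition above about 50% (limit read from the data); inactive means the rest.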

Here are results for 14 molecules from PubChem BioAssay.

Chain of Sentrin-specific protease 7 (Homo sapiens) (Q9BQF6 706-1050 limits assumed): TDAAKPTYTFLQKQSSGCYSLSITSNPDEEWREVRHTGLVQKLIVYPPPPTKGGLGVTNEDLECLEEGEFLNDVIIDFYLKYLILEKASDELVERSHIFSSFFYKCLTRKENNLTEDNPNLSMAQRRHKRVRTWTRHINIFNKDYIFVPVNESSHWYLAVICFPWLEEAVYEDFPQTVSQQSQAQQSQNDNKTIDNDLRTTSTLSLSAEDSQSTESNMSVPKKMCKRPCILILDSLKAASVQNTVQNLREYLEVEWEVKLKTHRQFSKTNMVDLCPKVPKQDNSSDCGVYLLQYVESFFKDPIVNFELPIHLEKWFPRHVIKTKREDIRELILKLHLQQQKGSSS

One test addresses Sentrin-specific protease 7 (Homo sapiens) (UniProt Q9BQF6). In words: SENP7 protease inhibitors, retest, confirmation, biochemical, luminescence, single concentration (AID 488917;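 active means mean inhibition above about 50% in the one-dose retest, limit read from the data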). Conditions: recombinant SENP7, Z-RLRGG-aminoluciferin luminescence, 40 min; at 12.5 µM; stronger effect = higher value.
For `Cc1ccc(-c2cn3cc(C)ccc3n2)cc1`, the inhibition is 101% (active).
Still for that read-out and setting: the result for `O=C(Oc1ccc(-c2nc(-c3ccccn3)no2)cc1)c1ccccc1` reads 2.6% (inactive).
With `COc1cc(SC)ccc1C(=O)Nc1cc(C)ccn1`, the inhibition is 78.8% (active).
On the same count and under the same terms, in the case of `CC(=O)c1sc(NC(=O)c2ccc(C)cc2)nc1C` it was 3.1% (inactive); in that of `COc1cc(SC)ccc1C(=O)Nc1nc(C)cs1`, 100% (active); in that of `COc1ccc(-c2nc(-c3ccccc3)no2)c(OC)c1`, 103% (active).
The same measure, in the same setting: the result for `Cn1c(-c2ccco2)nc2cc3ccccc3cc21` reads 103% (active).
As to `Cc1ccc(-c2nc3ccccc3[nH]2)cc1N`, the inhibition is 102% (active).
Still for that read-out and setting: in the case of `Clc1ccc(-c2cc(-c3ccccn3)on2)c(Cl)c1` it was 102% (active); in that of `COc1ccc(C(=O)Nc2ccccc2C(=O)N/N=C/c2ccc(O)c(OC)c2)cc1`, 102% (active); in that of `COc1ccc(-c2cn3ccc(C)cc3n2)cc1`, 99.5% (active).

For another test, the target named is Caspase-3 (Homo sapiens) (UniProt P42574). Put plainly: caspase-3 protease inhibitors, confirmation, selectivity assay for SENP inhibitor project, biochemical, single concentration (AID 488918).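 Further: plate controls were enzyme with DMSO for no effect and wells without caspase-3 for full effect.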 Particulars: purified caspase-3, Z-DEVD-aminoluciferin luminescence, 60 min; at 12.5 µM; stronger effect = higher value.
Chain of Caspase-3 (Homo sapiens) (P42574 28-227 limits assumed): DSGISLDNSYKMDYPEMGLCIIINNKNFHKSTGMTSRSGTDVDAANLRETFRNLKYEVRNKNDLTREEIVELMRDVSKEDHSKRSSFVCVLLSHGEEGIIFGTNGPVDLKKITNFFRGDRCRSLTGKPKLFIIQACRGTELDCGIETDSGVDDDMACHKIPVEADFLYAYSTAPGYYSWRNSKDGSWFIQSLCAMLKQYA
As for `Cc1ccc(-c2cn3cc(C)ccc3n2)cc1`, the inhibition was 95% (active).
`O=C(Oc1ccc(-c2nc(-c3ccccn3)no2)cc1)c1ccccc1`: the inhibition is 14.5% (inactive).
The same measure, in the same setting: the result for `COc1cc(SC)ccc1C(=O)Nc1cc(C)ccn1` reads 43.8% (inactive).
Take `CC(=O)c1sc(NC(=O)c2ccc(C)cc2)nc1C`: the inhibition is 6% (inactive).
On the same count and under the same terms, in the case of `COc1cc(SC)ccc1C(=O)Nc1nc(C)cs1` it was 95.3% (active); in that of `COc1ccc(-c2nc(-c3ccccc3)no2)c(OC)c1`, 98.1% (active); in that of `Cn1c(-c2ccco2)nc2cc3ccccc3cc21`, 98.1% (active).
Turning to `Cc1ccc(-c2nc3ccccc3[nH]2)cc1N`, the inhibition was 96.7% (active).
On the same count and under the same terms, in the case of `Clc1ccc(-c2cc(-c3ccccn3)on2)c(Cl)c1` it was 94.9% (active).
For `COc1ccc(C(=O)Nc2ccccc2C(=O)N/N=C/c2ccc(O)c(OC)c2)cc1`, the inhibition was 98.4% (active).
Still for that read-out and setting: the result for `COc1ccc(-c2cn3ccc(C)cc3n2)cc1` reads 95.2% (active).

Tested on in another test: not listed separately
In words: luciferase luminescence interference by compounds, confirmation, artefact control for SENP inhibitor project, biochemical, single concentration, SENP8 reaction pre-completed (AID 488919;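 active means mean inhibition above about 50% when retested at one dose, limit read from the data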;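 further: plate controls were DMSO wells with completed reaction for no effect and substrate without enzyme for full effect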). Particulars: Pre-incubated SENP8/Z-RLRGG-aminoluciferin, at 12.5 µM, stronger effect = higher value.
Consider `Cc1ccc(-c2cn3cc(C)ccc3n2)cc1`, for which the inhibition is 39.4% (inactive).
Same read-out and setting: the result for `O=C(Oc1ccc(-c2nc(-c3ccccn3)no2)cc1)c1ccccc1` reads 2.6% (inactive).
The same measure, in the same setting: the result for `COc1cc(SC)ccc1C(=O)Nc1cc(C)ccn1` reads 51% (active); that for `CC(=O)c1sc(NC(=O)c2ccc(C)cc2)nc1C`, -5.6% (inactive); that for `COc1cc(SC)ccc1C(=O)Nc1nc(C)cs1`, 46.2% (inactive).
Take `COc1ccc(-c2nc(-c3ccccc3)no2)c(OC)c1`: the inhibition is 98.1% (active).
`Cn1c(-c2ccco2)nc2cc3ccccc3cc21`: the inhibition was 98.1% (active).
On to `Cc1ccc(-c2nc3ccccc3[nH]2)cc1N`, for which the inhibition was 92.3% (active).
Still for that read-out and setting: in the case of `Clc1ccc(-c2cc(-c3ccccn3)on2)c(Cl)c1` it was 32.9% (inactive); in that of `COc1ccc(C(=O)Nc2ccccc2C(=O)N/N=C/c2ccc(O)c(OC)c2)cc1`, 83.7% (active).
On the same count and under the same terms, the result for `COc1ccc(-c2cn3ccc(C)cc3n2)cc1` reads 91.2% (active).

Tested on in another test: not listed separately
In words: Peg3 promoter reporter inhibitors, retest, confirmation, cell-based, HeLa, luciferase reporter, single concentration (AID 602417;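 active means at 20 µM dose, 40% or more inhibition averaged across four replicates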). Particulars: HeLa PEG-Prom luciferase reporter, luminescence, overnight; at 20 µM; stronger effect = higher value. A general note: Reporter assays use an easily measured gene product as a stand-in for the process of interest.
For `Cc1ccc(-c2cn3cc(C)ccc3n2)cc1`, the inhibition is 82% (active).
On the same count and under the same terms, in the case of `COc1cc(SC)ccc1C(=O)Nc1nc(C)cs1` it was 83% (active); in that of `O=C(/C=C/c1ccc(Cl)c([N+](=O)[O-])c1)c1ccc(O)cc1`, 98.9% (active); in that of `CCC(C)Cn1c(O)cc2nn(-c3nc4ccccc4s3)c(=O)c-2c1C` (centres undefined), 94.5% (active).

Tested on in a further test: not listed separately
In words: HIF-2a reporter inhibitor retest, confirmation, luminescence, 786-0 RCC cells (AID 651580;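 active means mean inhibition across four replicates of at least 40 percent at the single tested concentration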). Conditions: HIF-2a luciferase reporter luminescence, overnight, at 18.8 µM, stronger effect = higher value.
On to `Clc1ccc2nc(-c3ccccc3)nc(C(Cl)Cl)c2c1`, for which the inhibition was -30.4% (inactive).
On the same count and under the same terms, in the case of `COc1cc(SC)ccc1C(=O)Nc1nc(C)cs1` it was 92.8% (active); in that of `O=C(/C=C/c1ccc(Cl)c([N+](=O)[O-])c1)c1ccc(O)cc1`, 20.2% (inactive).

Tested on in a further test: not listed separately
In words: HIF-1a luciferase reporter signal reduction – MiaPaCa-2 cells, single concentration, counter-screen for HIF-2a inhibitor project, confirmation (AID 651589;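 active means mean inhibition of the reporter signal across four replicates at the single tested dose of 50% or more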). Conditions: MiaPaCa-2 HIF-1a luciferase reporter, desferoxamine, overnight; at 18.8 µM; stronger effect = higher value.
Turning to `Clc1ccc2nc(-c3ccccc3)nc(C(Cl)Cl)c2c1`, the inhibition was 104% (active).
On the same count and under the same terms, the result for `COc1cc(SC)ccc1C(=O)Nc1nc(C)cs1` reads 96.9% (active); that for `O=C(/C=C/c1ccc(Cl)c([N+](=O)[O-])c1)c1ccc(O)cc1`, 105% (active).

A further test addresses PEG-3 (UniProt Q6IN02). In words: Peg3 promoter luciferase inhibitors, potency, dose response, cell-based, HeLa, CREF/GAPDH counter-screen panel (AID 624167). Particulars: CREF/GAPDH counter-screens; HeLa PEG-Prom luciferase reporter, overnight, run 1, dose range 1, at 100 µM (top of the series) unless noted.
`Cc1ccc(-c2cn3cc(C)ccc3n2)cc1`: the inhibition came to 96.6%.
`COc1cc(SC)ccc1C(=O)Nc1nc(C)cs1`: the inhibition was determined as 96.4%.
On the same count and under the same terms, the result for `O=C(/C=C/c1ccc(Cl)c([N+](=O)[O-])c1)c1ccc(O)cc1` reads 102%; that for `CCC(C)Cn1c(O)cc2nn(-c3nc4ccccc4s3)c(=O)c-2c1C` (centres undefined), 99%.

The target of a further test is PEG-3 (UniProt Q6IN02). Described as above. Particulars: CREF/GAPDH counter-screens; HeLa PEG-Prom luciferase reporter, overnight, run 2, dose range 1, at 100 µM (top of the series) unless noted. On the technique in general: The purpose of a counterscreen is to sort out artefacts and off-target activity.
Chain of PEG-3 (Q6IN02 whole entry, looked up): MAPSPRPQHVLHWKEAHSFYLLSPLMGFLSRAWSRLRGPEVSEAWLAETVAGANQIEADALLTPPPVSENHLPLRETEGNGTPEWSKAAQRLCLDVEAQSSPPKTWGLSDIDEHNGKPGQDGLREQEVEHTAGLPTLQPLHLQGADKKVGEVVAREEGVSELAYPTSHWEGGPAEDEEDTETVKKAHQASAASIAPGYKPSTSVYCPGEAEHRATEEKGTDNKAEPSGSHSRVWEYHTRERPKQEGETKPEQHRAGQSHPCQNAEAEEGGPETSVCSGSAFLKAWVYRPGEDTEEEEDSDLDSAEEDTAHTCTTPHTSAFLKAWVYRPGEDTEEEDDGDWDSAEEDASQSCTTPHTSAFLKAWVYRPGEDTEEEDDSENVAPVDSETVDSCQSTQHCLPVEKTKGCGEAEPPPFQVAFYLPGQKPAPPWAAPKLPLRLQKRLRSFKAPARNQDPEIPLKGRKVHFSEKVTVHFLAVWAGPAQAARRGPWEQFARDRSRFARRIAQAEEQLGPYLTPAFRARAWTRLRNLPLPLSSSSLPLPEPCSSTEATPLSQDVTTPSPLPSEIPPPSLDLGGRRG
As for `Cc1ccc(-c2cn3cc(C)ccc3n2)cc1`, the inhibition stood at 96.4%.
Turning to `COc1cc(SC)ccc1C(=O)Nc1nc(C)cs1`, the inhibition worked out at 95.2%.
Still for that read-out and setting: the result for `O=C(/C=C/c1ccc(Cl)c([N+](=O)[O-])c1)c1ccc(O)cc1` reads 99.1%; that for `CCC(C)Cn1c(O)cc2nn(-c3nc4ccccc4s3)c(=O)c-2c1C` (centres undefined), 101%.

The subject of a further test is Rat fibroblasts (CREF). Described as above. Conditions: CREF/GAPDH counter-screens; run 1, dose range 1, at 100 µM (top of the series).
For `Cc1ccc(-c2cn3cc(C)ccc3n2)cc1`, the inhibition was found to be 98.1%.
The same measure, in the same setting: the result for `COc1cc(SC)ccc1C(=O)Nc1nc(C)cs1` reads 98.6%; that for `O=C(/C=C/c1ccc(Cl)c([N+](=O)[O-])c1)c1ccc(O)cc1`, 99.1%; that for `CCC(C)Cn1c(O)cc2nn(-c3nc4ccccc4s3)c(=O)c-2c1C` (centres undefined), 72.9%.

The next test relates to Rat fibroblasts (CREF). The description is as above. Conditions: CREF/GAPDH counter-screens; run 2, dose range 1, at 100 µM (top of the series).
Consider `Cc1ccc(-c2cn3cc(C)ccc3n2)cc1`, for which the inhibition was 96.8%.
As for `COc1cc(SC)ccc1C(=O)Nc1nc(C)cs1`, the inhibition is 99.8%.
Same read-out and setting: the result for `O=C(/C=C/c1ccc(Cl)c([N+](=O)[O-])c1)c1ccc(O)cc1` reads 98.7%; that for `CCC(C)Cn1c(O)cc2nn(-c3nc4ccccc4s3)c(=O)c-2c1C` (centres undefined), 68.7%.
